Many of the other results were omitted from the sample, so the strongest signals are more common in it than they were.
Assays:
Assay in all cases: glycan array binding signal (z-score within array); higher = stronger binding
Details in all cases: glycan notation: IUPAC condensed, linker removed; mutation: R343V
[1] = molecular target: Fuc(a1-2)Gal(b1-4)Glc6S
Outline: (§1)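 The Consortium for Functional Glycomics database supplied 3228 glycan arrays, of which those lacking an available protein sequence were dropped. The binding signal, a within-array Z-score, was averaged across arrays of the same protein sequence and across linkers. Negative scores can be read as non-binding.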

[2] = molecular target: Fuc(a1-2)Gal(b1-4)GlcNAc(b1-3)Gal(b1-4)GlcNAc
Outline: as §1

[3] = molecular target: Fuc(a1-2)Gal6S(b1-4)Glc6S
Outline: as §1

[4] = molecular target: Fuc(a1-2)[Gal(a1-3)]Gal(b1-4)GlcNAc
Outline: as §1

[5] = molecular target: Fuc(a1-2)[GalNAc(a1-3)]Gal(b1-3)GlcNAc
Outline: as §1

[6] = molecular target: Fuc(a1-3)GlcNAc
Outline: as §1

[7] = molecular target: Gal(b1-3)Gal(b1-4)GlcNAc
Outline: as §1

[8] = molecular target: Gal(b1-3)GalNAc(b1-4)Gal(b1-4)Glc
Outline: as §1

[9] = molecular target: Gal(b1-3)[Fuc(a1-4)]GlcNAc(b1-3)Gal(b1-4)[Fuc(a1-3)]GlcNAc
Outline: as §1

[10] = molecular target: Gal(b1-3)[Neu5Ac(a2-6)]GlcNAc(b1-6)Gal(b1-4)Glc
Outline: as §1

[11] = molecular target: Gal(b1-4)GlcNAc(b1-6)GalNAc
Outline: as §1

[12] = molecular target: Gal3S(b1-4)Glc6S
Outline: as §1

[13] = molecular target: Gal3S6S(b1-4)GlcNAc6S
Outline: as §1

[14] = molecular target: GlcA(b1-6)Gal
Outline: as §1

[15] = molecular target: GlcNAc(b1-2)Man(a1-3)[GlcNAc(b1-2)Man(a1-6)]Man(b1-4)GlcNAc(b1-4)GlcNAc
Outline: as §1

[16] = molecular target: GlcNAc(b1-3)Gal(b1-3)GalNAc
Outline: as §1

[17] = molecular target: GlcNAc(b1-3)[GlcNAc(b1-4)][GlcNAc(b1-6)]GlcNAc
Outline: as §1

[18] = molecular target: GlcNAc(b1-4)Gal(b1-4)GlcNAc
Outline: as §1

[19] = molecular target: GlcNAc(b1-4)[GlcNAc(b1-6)]GalNAc
Outline: as §1

[20] = molecular target: Kdn(a2-3)Gal(b1-3)GlcNAc
Outline: as §1

[21] = molecular target: Man(a1-2)Man(a1-3)[Man(a1-6)]Man(a1-6)[Man(a1-2)Man(a1-3)]Man(b1-4)GlcNAc(b1-4)GlcNAc
Outline: as §1

[22] = molecular target: Man(a1-3)[Man(a1-6)]Man(a1-6)[Man(a1-2)Man(a1-3)]Man(b1-4)GlcNAc(b1-4)GlcNAc
Outline: as §1

[23] = molecular target: Man(a1-3)[Man(a1-6)]Man(a1-6)[Man(a1-3)]Man(b1-4)GlcNAc(b1-4)GlcNAc
Outline: as §1

[24] = molecular target: Neu5Ac(a2-3)Gal(b1-4)GlcNAc(b1-3)Gal(b1-3)GlcNAc
Outline: as §1

[25] = molecular target: Neu5Ac(a2-6)Gal(b1-4)GlcNAc6S
Outline: as §1

[26] = molecular target: Neu5Ac(a2-8)Neu5Ac(a2-3)Gal(b1-4)Glc
Outline: as §1

[27] = molecular target: Neu5Ac(a2-8)Neu5Ac(a2-8)Neu5Ac(a2-3)Gal(b1-4)Glc
Outline: as §1

B1: Surfactant Protein D (Human); Neck + Carbohydrate Recognition Domain (NCRD) (Homo sapiens) (protein)
chain: MLLFLLSALVLLTQPLGYLEAEMKTYSHRTMPSACTLVMCSSVESGLPGRDRDGREGPRGEKGDPGLPGAAGQAGMPGQAGPVGPKGDNGSVGEPGPKGDTGPSGPPGPPGVPGPAGREGALGKQGNIGPQGKPGPKGEAGPKGEVGAPGMQGSAGARGLAGPKGERGVPGERGVPGNTGAAGSAGAMGPQGSPGARGPPGLKGDKGIPGDKGAKGESGLPDVASLRQQVEALQGQVQHLQAAFSQYKKVELFPNGQSVGEKIFKTAQFVKPFTEAQLLCTQAGGQLASPRSAAENAALQQLVVAKNEAAFLSMTDSKTEGKFTYPTGESLVYSNWAPGEPNDDGGSEDCVEIFTNGKWNDVACGEKRLVVCEF
glycan array binding signal (z-score) [1]: -0.514 | glycan array binding signal (z-score) [2]: 1.5 | glycan array binding signal (z-score) [3]: -0.304 | glycan array binding signal (z-score) [4]: -0.508 | glycan array binding signal (z-score) [5]: -0.559 | glycan array binding signal (z-score) [6]: 3.11 | glycan array binding signal (z-score) [7]: -0.562 | glycan array binding signal (z-score) [8]: -0.463 | glycan array binding signal (z-score) [9]: 2.11 | glycan array binding signal (z-score) [10]: -0.498 | glycan array binding signal (z-score) [11]: -0.546 | glycan array binding signal (z-score) [12]: -0.317 | glycan array binding signal (z-score) [13]: -0.189 | glycan array binding signal (z-score) [14]: -0.463 | glycan array binding signal (z-score) [15]: 3.08 | glycan array binding signal (z-score) [16]: 1.72 | glycan array binding signal (z-score) [17]: 3.11 | glycan array binding signal (z-score) [18]: 3.13 | glycan array binding signal (z-score) [19]: 2.16 | glycan array binding signal (z-score) [20]: -0.504 | glycan array binding signal (z-score) [21]: 2.61 | glycan array binding signal (z-score) [22]: 3.01 | glycan array binding signal (z-score) [23]: 3.27 | glycan array binding signal (z-score) [24]: -0.489 | glycan array binding signal (z-score) [25]: -0.319 | glycan array binding signal (z-score) [26]: -0.47 | glycan array binding signal (z-score) [27]: -0.49
